Data published in PubChem BioAssay AID1903 (Southern Research Specialized Biocontainment Screening …, 2009).
Screen size: about 310,000 compounds; about 1,200 (0.39%) were called active. No rule for the calls is given here. These entries were drawn from the full list. Potency and affinity values are given separately.

Each compound was assayed against Large T antigen (Simian virus 40) (UniProt P03070) (assay: SV40 large T antigen inhibitors, biochemical (AID 1903)). Conditions: SV40 large T antigen ATPase/helicase inhibition assay; at 20 µM; hits give high values.
Large T antigen (Simian virus 40), sequence (P03070 whole entry, looked up): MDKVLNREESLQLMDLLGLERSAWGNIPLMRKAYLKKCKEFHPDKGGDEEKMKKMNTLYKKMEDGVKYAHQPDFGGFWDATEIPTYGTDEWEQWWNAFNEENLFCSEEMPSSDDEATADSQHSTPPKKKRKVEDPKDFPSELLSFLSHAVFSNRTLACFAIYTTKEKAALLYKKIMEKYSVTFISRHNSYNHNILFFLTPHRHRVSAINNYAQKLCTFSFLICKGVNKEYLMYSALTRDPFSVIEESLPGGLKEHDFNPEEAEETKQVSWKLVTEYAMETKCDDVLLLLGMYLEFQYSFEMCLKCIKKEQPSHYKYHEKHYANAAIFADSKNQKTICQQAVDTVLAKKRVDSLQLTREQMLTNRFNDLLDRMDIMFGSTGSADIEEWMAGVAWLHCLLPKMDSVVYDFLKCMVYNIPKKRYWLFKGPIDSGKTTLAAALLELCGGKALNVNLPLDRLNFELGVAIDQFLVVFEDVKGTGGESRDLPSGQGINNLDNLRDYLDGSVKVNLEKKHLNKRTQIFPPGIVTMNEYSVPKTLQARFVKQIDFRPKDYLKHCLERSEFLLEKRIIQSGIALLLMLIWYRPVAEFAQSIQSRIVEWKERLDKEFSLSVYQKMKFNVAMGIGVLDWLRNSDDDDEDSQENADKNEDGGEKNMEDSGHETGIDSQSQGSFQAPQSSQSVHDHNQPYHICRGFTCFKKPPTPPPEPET

inhibition, inactive:
CCOC(=O)c1nc(-c2ccccc2)sc1C(C)=O 13.2%, Cc1ccc(C)c(NC(=O)CN(C)C(=O)c2cc3ccccc3o2)c1 13.7%, O=[N+]([O-])c1cc(S(=O)(=O)Nc2ccccc2)ccc1N1CCN(c2ccc(O)cc2)CC1 17.3%, CC(=O)c1ccc(N2CCN(c3ccc(C(N)=O)cc3[N+](=O)[O-])CC2)cc1 12.7%, COc1ccc(N2CCN(c3ccc(C(N)=O)cc3[N+](=O)[O-])CC2)cc1 20.4%, O=[N+]([O-])c1ccc(N2CCCCC2)cn1 4.49%, CN1CCN(c2ccc(S(=O)(=O)N3CCCCC3)cc2[N+](=O)[O-])CC1 23.6%, O=[N+]([O-])c1ccc(N2CCOCC2)cn1 20.2%, CSc1ncccc1C(=O)Nc1nc(C(C)(C)C)cs1 8.58%, COc1ccc(C(CC(=O)NCc2ccccc2)C(C)C)cc1 (stereo not given) 6.33%, Cc1c(NC(=O)C(C)OC(=O)COc2ccccc2)c(=O)n(-c2ccccc2)n1C (stereo not given) 10.4%, CCCCN(CCCC)CCNC(=O)Cc1nc2c(c(=O)[nH]c(=O)n2C)n1C 3.54%, CC(NC(=O)Nc1ccc(F)cc1F)c1ccc2c(c1)OCO2 (stereo not given) 16.7%, CCCn1c(SCC(=O)NCc2ccc(C)cc2)n[nH]c1=O 7.77%, COc1ccc(NC(=O)CN(C)C(=O)c2cccc(S(=O)(=O)N3CCN(Cc4ccccc4)CC3)c2)cc1 8.39%, COCCn1c(SCC(=O)N2CC(C)OC(C)C2)nc2c([nH]c3ccccc32)c1=O (stereo not given) -1.92%, CN1CCN(CCC(=O)N/N=C/c2cc3c(cc2[N+](=O)[O-])OCO3)CC1 4.45%, O=C(CCc1ccc(O)c(O)c1)N/N=C/c1ccc2c(c1)OCO2 32.3%, COc1ccc(OC)c(/C=N/NC(=O)CCc2c(C)n[nH]c2C)c1 5.18%, COc1ccc(OC)c(/C=N/NC(=O)C(=O)N/N=C/c2cc(OC)ccc2OC)c1 -5.1%, CCN(CC)S(=O)(=O)c1cccc(NC(=O)COC(=O)CCc2nc3ccccc3s2)c1 11.8%, Cc1snc(S(=O)(=O)/C(C#N)=N/Nc2ccc(C(F)(F)F)cc2)c1C#N 6.46%, Cc1ccc(C)c(C(=O)CSc2nnc(C)s2)c1 -0.65%, CC1CCCCN1C(=O)CSc1nc(N)nc(N)n1 (stereo not given) 3.86%, COc1ccc(NC(=O)c2ccccc2NC(=O)COc2ccccc2)cc1 12.1%, COC(=O)c1ccc(OC)c(NS(=O)(=O)c2ccc(-n3cnnn3)cc2)c1 2.42%, Cn1nc(-c2ccccc2)nc1-c1ccccc1 11.2%, O=c1nc(-c2ccccc2)n(-c2ccccc2)[nH]1 -3.35%, COc1cc(C(=O)NCC(=O)N/N=C/c2ccccn2)cc(OC)c1OC 10.4%, CCc1c(C(=O)NNC(=S)Nc2ccc(S(=O)(=O)Nc3ncccn3)cc2)csc1C 15.1%, Cc1n[nH]c(C)c1S(=O)(=O)N1CCC(C(=O)Nc2cccc(F)c2)CC1 4.04%, O=C(NCCc1ccccc1)C1CCN(S(=O)(=O)N2CCCC2)CC1 7.04%, CCC(=O)Nc1ccc(NC(=O)c2ccco2)cc1 2.13%, COc1cccc(OC)c1C(=O)Nc1ccc(NC(=O)c2ccco2)cc1 2.08%, CC(=O)Nc1ccc(NC(=O)c2ccccc2F)cc1 2.47%, O=C(Nc1ccc(NC(=O)c2ccco2)cc1)c1ccco1 3.69%, COc1ccccc1NC(=O)c1ccc(NC(=O)c2ccco2)cc1 9.63%, CCN(CC)S(=O)(=O)c1ccc(NC(=O)CCNC(=O)c2ccco2)cc1 7.03%, Cc1ccc(NC(=O)CCNC(=O)c2ccco2)cc1 1%, O=C(Nc1ccc(F)cc1)c1ccccc1F 12.9%, Cc1cccc(C)c1OCC(=O)NNC(=O)c1ccoc1C 2.67%, CN(C)CCCN(C(=O)c1ccc2ccccc2c1)c1nc2cc3c(cc2s1)OCO3 3.84%, CCOC(=O)n1c(=O)n(C)c2ccc(Br)cc21 4.58%, C(=C\c1ccccc1)/C=N/Nc1nncc(-c2ccccc2)n1 8.88%, Cc1ccc(CN2CCN(C3CCC3)CC2CCO)cc1 (stereo not given) 9.81%, COc1cc(C2Oc3cc(C4Oc5cc(O)cc(O)c5C(=O)C4O)ccc3OC2CO)ccc1O (stereo not given) 22.1%, COc1cc([C@H]2Oc3cc([C@H]4Oc5cc(O)cc(O)c5C(=O)[C@@H]4O)ccc3O[C@@H]2CO)ccc1O 22.1%, CCc1nnc(SCc2ccc(C(=O)OC)o2)n1N 15%, CN1/C(=C/C=N/NC(=O)c2ccc([N+](=O)[O-])cc2)C(C)(C)c2ccccc21 4.27%, CN1/C(=C\C=N\NC(=O)c2cccnc2)C(C)(C)c2ccccc21 33.6%, Cc1ccccc1N1CC(=O)N(c2ccccc2C)CC1=O 0.89%, Cn1c2ccccc2c(=O)c2ccc(F)cc21 0.83%, O=C(CN1C2CCCC1CC(NC(=O)c1ccccc1)C2)NC1CC1 (stereo not given) 6.22%, COc1cccc(C(=O)NC2CC3CCCC(C2)N3CC(=O)Nc2ccccc2)c1 (stereo not given) 34%, COc1cccc(C(=O)NC2CC3CCCC(C2)N3CC(=O)Nc2ccccc2C(F)(F)F)c1 (stereo not given) -1.46%, O=C(CN1C2CCCC1CC(NC(=O)c1ccccc1)C2)Nc1ccccc1 (stereo not given) -14.7%, COc1cc(OC)c(C(=O)NC23CC4CC(CC(C4)C2)C3)cc1OC 3.9%, COC(=O)c1ccc(/C=N/OCC(=O)NCCc2ccc(OC)c(OC)c2)cc1 2.45%, Cn1c(-c2ccccc2)c[n+]2c1-c1ccccc1C2 6.66%, Cc1cccc(N2CCN(C3=NC(=O)C(=C4CCCCC4)S3)CC2)c1 7.31%
